Test results taken from PMC5540273 (PLoS ONE, 2017).

test system: CSNK1E; settings: concentration: 1 μM, replicates: in singlicate; n = 1
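Further: KINOMEscan kinase panel screen.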

Compound	%Inh [%]
Cn1cc(-c2[nH]c3cc(NC(=O)[C@H](N)C4CCCCC4)cc4c3c2C=NNC4=O)cn1	11
O=C(Nc1cccc(-c2nn3ccccc3c2-c2ccnc(Nc3cccc(F)c3)n2)c1)c1c(F)ccc(F)c1Cl [GSK357952]	40
O=C(Nc1ccccc1F)NC1CCN(c2ccnc(Nc3ccc(F)cc3)n2)CC1 [GSK1379800]	60
CSc1cccc2c(-c3ccncn3)c(-c3ccc(F)cc3)nn12 [GW514786]	69
COc1ccc(-c2coc3ccc(-c4nnc(SCc5ccc(OC)c(C(F)(F)F)c5)o4)cc23)cc1	0

test system: CSNK1G1; settings: concentration: 1 μM, replicates: in singlicate; n = 1

Compound	%Inh [%]
CN(C)S(=O)(=O)c1cc(-c2ccc3nccc(-c4cccc(S(N)(=O)=O)c4)c3c2)cnc1N [GSK1669921]	22
CCS(=O)(=O)c1ccc(OC)c(Nc2nccc(-c3c(-c4cccc(NC(=O)c5c(F)cccc5F)c4)nn4ncccc34)n2)c1 [GSK326180]	15
COc1cc(Nc2nccc(N3CCC(NC(=O)c4cc5ccccc5s4)C3)n2)cc(OC)c1OC (centres unmarked) [GSK1379760]	9
Cc1ccc(F)c(C(=O)Nc2cccc(-c3nn4ccccc4c3-c3ccnc(Nc4cccc(F)c4)n3)c2)c1F [GSK361061]	10
Clc1ccc(-c2nn3ncccc3c2-c2ccnc(Nc3ccc4c(c3)OCCO4)n2)cc1 [GW829116]	0
CCCCc1nn2ncccc2c1-c1ccnc(Nc2ccc(N3CCN(C)CC3)cc2)n1 [GW684941]	0
CCn1c(-c2nonc2N)nc2c(C#CC(C)(C)O)ncc(OCCCCN)c21.O=C(O)C(F)(F)F.O=C(O)C(F)(F)F [GSK507274]	40
O=C(NC1CCN(c2ccnc(Nc3ccc(F)cc3)n2)C1)c1cc2ccccc2s1 (centres unmarked) [GSK1379716]	20
COc1cc2c(cc1OCCN1CCNCC1)ncc1c3ccc(C#N)cc3[nH]c21	0
COc1cc(Nc2nccc(N3CCC(NC(=O)Nc4cccc(C(C)=O)c4)C3)n2)cc(OC)c1OC (centres unmarked) [GSK1379753]	12
O=C(Nc1cccc(-c2nn3ccccc3c2-c2ccnc(Nc3cccc(C(F)(F)F)c3)n2)c1)c1c(F)cccc1F [GSK292658]	0
CN(c1ccc(NC(=O)Nc2cc(C(F)(F)F)ccc2F)cc1)c1ccnc(Nc2ccc(S(N)(=O)=O)cc2)n1 [GW809893]	5
Cc1cccc(NC(=O)Nc2ccc(Oc3ncnc4ccn(C)c34)cc2)c1	0
Cl.c1ccc(-c2ccc3c(Nc4ccc5[nH]ccc5c4)ccnc3c2)nc1 [GW440138]	0
CN1CCN(CCCNc2nccc(-c3c(-c4ccc(F)cc4)nn4cc(C(F)(F)F)ccc34)n2)CC1 [GW621581]	0
C[C@@H](Oc1cc(-n2cnc3cc(-c4ccnc(NCCS(C)(=O)=O)c4)ccc32)sc1C(N)=O)c1ccccc1Cl [GSK907232]	13
Cc1cccc(Nc2nc(N[C@H]3CCNC3)ncc2C(N)=O)c1.Cl [GSK2197149]	14
CCc1ccc(-c2ccc3c(c2)-c2c(cnn2C)S(=O)(=O)N3C)cc1	0
COc1cc(Nc2ncc3c(C)nc(-c4cc5ccccc5[nH]4)n3n2)cc(OC)c1OC [GW869516]	21
Cc1ccc(S(=O)(=O)Nc2ccc(Nc3nccc(Nc4cccc5[nH]ncc45)n3)cc2)cc1 [GSK581271]	0
COc1ccc(Nc2nccc(NCCNC(=O)c3cc4ccccc4s3)n2)cc1 [GSK1379896]	54
CN1CCN(Cc2cccc(-c3ccc4c(Nc5ccc(Oc6ccccc6)cc5)ccnc4c3)c2)CC1 [GW578342]	18
COc1ccc(Nc2nccc(N3CCC(NC(=O)Nc4cccc(OC)c4)C3)n2)cc1 (centres unmarked) [GSK1379742]	13
O=C(Nc1n[nH]c2cc(-c3ccoc3)ccc12)C1CC1 [SB-738481]	0
Nc1ncnc2c1nc(-c1ccccc1)n2-c1ccccc1 [SKF-97293]	4
COc1ccc(CNC(=O)NC2CCN(c3ccnc(Nc4ccc(F)cc4)n3)CC2)cc1 [GSK1379788]	0
Cc1occc1-c1ncc(OC[C@@H](N)Cc2c[nH]c3ccccc23)cc1-c1ccc2[nH]nc(C)c2c1.O=C(O)C(F)(F)F [GSK682037]	76
